Cruzain Triton: blocks cruzain activity in presence of Triton detergent | P25779 | purified cruzain, Z-FR-AMC fluorescence, 0.01% Triton | Potency, µM, without a hit: max response, negative = inhibition, most hits filed as inhibitors | 200,000 tested, 0.43% active | AID 1478;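 note: plate controls were neutral wells for no effect and buffer without enzyme for full effect; nearly all actives have a fitted effect of over 40% in size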
Target sequence (P25779 123-467 limits assumed): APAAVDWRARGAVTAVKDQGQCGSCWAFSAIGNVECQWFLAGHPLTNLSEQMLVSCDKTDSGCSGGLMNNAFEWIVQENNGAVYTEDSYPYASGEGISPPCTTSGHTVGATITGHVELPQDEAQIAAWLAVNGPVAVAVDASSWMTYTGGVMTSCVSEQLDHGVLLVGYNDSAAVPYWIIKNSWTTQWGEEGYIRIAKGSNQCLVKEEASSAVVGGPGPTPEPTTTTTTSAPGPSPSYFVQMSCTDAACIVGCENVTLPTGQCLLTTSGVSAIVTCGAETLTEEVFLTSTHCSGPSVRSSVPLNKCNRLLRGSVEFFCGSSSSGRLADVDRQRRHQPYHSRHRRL
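Compounds were screened in titration against cruzain (1.5 nM) with 0.01% Triton X-100 to counter colloidal aggregation. Activity was the AMC fluorescence increase over 60 s after adding 2 uM Z-FR-AMC at pH 5.5.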
Cruzain inh noDet: inhibitors of Trypanosoma cruzi cruzain without detergent. P25779. purified cruzain, Z-FR-AMC fluorescence, no detergent. Potency, µM, inactives show max response, negative = inhibition, usual class: inhibitors. 200,000 tested, 2.3% active;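 note: plate controls were enzyme without inhibitor for no effect and buffer without enzyme for full effect; nearly all actives have a fitted effect of over 40% in size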
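Detergent-free condition (0.00005% Triton X-100) in acetate buffer pH 5.5 with DTT. 1.5 nM enzyme and compound were pre-mixed 15 min, then 2 uM Z-FR-AMC substrate added; reaction progress from fluorescence change between first and third reads (60 s).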
Active calls of the source: *; ? = inconclusive. Hits are enriched below; roughly 2.5% of the tested compounds scored in any of these assays. Calls come from the whole dose curve; as a rule, active = well fitted curve in the direction sought with a large enough effect; inconclusive = small, poorly fitted or top-dose-only effect, or another doubt; inactive = no such curve, though single readings can be large; an effect the other way counts as inactive or inconclusive. Potency is the fitted concentration of half-maximal effect.

SMILES	Cruzain Triton	Cruzain inh noDet
Cc1sc(/C=C2\C(=O)ON=C2c2ccccc2)cc1Br	?	25µM*
CCOCCSc1nc2c(c(-c3cccs3)c1C#N)CC/C2=C/c1cccs1	-5%	16µM*
COc1ccc(Nc2sc(C(=O)c3ccc(Cl)cc3)c(N)c2C(=O)Nc2ccccc2OC)cc1	0%	4µM*
COc1ccc(Cl)cc1NC(=O)CSc1nc2ccccc2nc1N1CCCCC1	-2%	?
COc1cc(/C=N/Nc2cccc(C)c2)ccc1OC(=O)c1ccco1	-2%	16µM*
O=C(Nc1nc(C2C3CC4CC(C3)CC2C4)cs1)c1cc2cc([N+](=O)[O-])ccc2oc1=O (configuration not stated)	-2%	25µM*
Cn1c(=O)n(C)c2cc(S(=O)(=O)N3CCOCC3)ccc21	3%	-5%
CCc1nnc(NC(=O)CN2C(=O)/C(=C/c3cc(OC)c(OC)c(OC)c3)SC2=S)s1	?	9%
CCCCN(C)C(=O)CSc1nc2ccccc2nc1Cc1ccc(C)cc1	-9%	-11%
Cc1ccc(C)c(CN2C(=O)c3ccccc3S(=O)(=O)c3ccc(C(=O)N4CCCC4)cc32)c1	-2%	?
O=C(CSc1nnc(-c2cccc(S(=O)(=O)N3CCCCC3)c2)o1)c1ccc[nH]1	0%	16µM*
O=C(Nc1ccccc1)/C(=C\c1ccncc1)NC(=O)c1ccccc1	-1%	-2%
O=C(CSc1nnnn1-c1ccccc1)Nc1ncc(Cc2ccccc2Cl)s1	-1%	11%
CCOCCCn1c(=N)c(S(=O)(=O)c2ccc(C)cc2)cc2c(=O)n3ccccc3nc21	-7%	-8%
CCC(=O)N1CCc2cc(Br)cc(S(=O)(=O)Nc3ccccc3C(=O)OC)c21	0%	-4%
Cc1ccc(S(=O)(=O)c2cn(CC(=O)Nc3ccccc3)c3cc4c(cc3c2=O)OCO4)cc1	-2%	1µM*
O=C(CSc1nc(=O)[nH]c2c1CCCC2)NCc1ccc(Cl)cc1	2%	-9%
COc1ccc(Oc2ncc3nc(-c4ccc(F)cc4)c(=O)n(CCC#N)c3n2)cc1	-4%	2%
COc1cc2c(=O)n(CCC(=O)NCC3CCCO3)c(=O)n(CC(=O)Nc3c(C)cccc3C)c2cc1OC (configuration not stated)	0%	-4%
COc1ccc(OC)c(N=c2ssnc2Cl)c1	-15%	?
CC(=O)[C@@H]1[C@@H]2C(=O)N(C3CCCCC3)C(=O)[C@@H]2C2c3ccccc3C=CN21 (some centres not stated)	1%	-15%
CSc1nsc(/C=C/Nc2ccc(Cl)cc2)c1C#N	-21%	?
COc1ccccc1NC(=O)c1ccc(NC(=O)COC(=O)C(C)C)cc1	-4%	3%
COc1ccc(C(=O)NC(=S)N2CCCCC2)cc1[N+](=O)[O-]	0%	-5%
O=C(Nc1ccc(N2CCOCC2)cc1)c1cc2ccccc2o1	0%	-18%
SMILES	Cruzain Triton	Cruzain inh noDet
CCc1ccc(-n2c(=O)c3c4c(sc3n(CC(=O)N3CCCCC3CC)c2=O)CCC4)cc1 (configuration not stated)	-4%	-7%
Cc1ccccc1OCC(=O)Nc1ccc2nc(SCC(=O)N(C)c3ccccc3)sc2c1	-4%	-18%
COC(=O)c1cc2oc3ccccc3c2n1CC(=O)Nc1ccc(C)c(F)c1	1%	8%
Cc1c(NC(=O)c2cccc3c(Cl)cccc23)cccc1-c1nc2ccccc2o1	0%	-4%
CC(=O)Nc1nc(C)c(-c2csc(Nc3ccc(O)cc3)n2)s1	-28%	13µM*
COc1ccccc1C(=O)Nc1cc2ccccc2oc1=O	20%	3%
O=C(Nc1ccc(Cl)cc1)Nc1nnc(Cc2ccc([N+](=O)[O-])cc2)s1	-2%	7.9µM*
CCc1cccc(NC(=O)c2ccc3c(c2)c(C)c(C)n3Cc2ccc(F)cc2)c1	2%	16µM*
COc1ccc(C(=O)Nc2oc(-c3ccccc3)c(-c3ccccc3)c2C#N)cc1	-2%	32µM*
CCN1C(=O)c2ccccc2S(=O)c2ccc(C(=O)N3CCN(c4ccc(F)cc4)CC3)cc21 (configuration not stated)	0%	8%
Cc1ccc(C(=O)c2c(N)c(C(=O)Nc3cccc(C(F)(F)F)c3)c3ccccn23)cc1	5%	?
CC(C)CC(=O)Nc1cc(-c2ccccc2F)nn1-c1ccccc1	-1%	1%
Cc1ccc(OCC(=O)N(Cc2ccco2)c2ccccn2)cc1	0%	-5%
Cc1cc(Cl)ccc1NC(=O)C1CCCN(c2nnc(C)c3c(C)n(-c4ccccc4)nc23)C1 (configuration not stated)	1%	-11%
CCCOc1ccc(C(=O)NC(=S)Nc2nc3ccccc3s2)cc1	2%	?
O=C(NCCc1ccc(Cl)cc1)c1ccc2c(c1)N(Cc1ccccc1)CCS2	-5%	-24%
Cc1nc(CNS(=O)(=O)c2ccc3ccccc3c2)cs1	2%	-3%
COc1ccc(CNC(=O)c2ccc3c(c2)N(Cc2cc(C)ccc2C)C(=O)CS3)cc1	0%	12%
O=[N+]([O-])c1cc(C(F)(F)F)cc([N+](=O)[O-])c1N1CCN(S(=O)(=O)c2ccccc2)CC1	-7%	-4%
COc1ccccc1CNC(=O)CCCn1nc(C)c2sc3ccccc3c2c1=O	-4%	10µM*
CCCCN(CC)CCNC(=O)C1CCCN(c2ncnc3onc(C)c23)C1 (configuration not stated)	-2%	-10%
COc1ncc2nc(-c3ccccc3)c(=O)n(-c3ccccc3)c2n1	-4%	4%
CSc1nnc2c3cc(C)ccc3n(Cc3ccccc3)c2n1	?	25µM*
COc1ccc2nc(SCC(=O)N3CCCCCC3)c(C#N)cc2c1	-4%	-2%
O=C(Nc1ccc(Cl)cc1)Nc1nnc(CSCc2ccccc2Cl)s1	-1%	6.3µM*
SMILES	Cruzain Triton	Cruzain inh noDet
CCOc1ccccc1NC(=O)C(OC(=O)c1ccccc1NS(=O)(=O)c1cccs1)c1ccccc1 (configuration not stated)	-2%	?
Cc1ccc(NC(=O)COc2ccc(-c3nn(C)c(=O)c4ccccc34)cc2)c(C)c1	-1%	6%
O=C1OCCN1C(=O)[C@H]1[C@H](c2ccccc2)C(c2cccc(Cl)c2)=NN1c1ccc(Br)cc1	1%	13µM*
CCOC(=O)c1ccc(N2C(=O)c3[nH]nc(-c4ccc(C)cc4)c3C2c2ccc(O)cc2)cc1 (configuration not stated)	-5%	?
O=C(NNC(=O)c1cc2cc3ccccc3nc2s1)c1cccc(Cl)c1	?	25µM*
COc1ccc(S(=O)(=O)Nc2ccc3oc4c(c3c2)CCCC4)cc1	-11%	?
Cc1cccc(OCc2nc(-c3ccc(-n4cccc4)cc3)no2)c1	2%	20µM*
CC(C)c1ccc2oc(-c3ccc(NC(=O)c4ncn[nH]4)cc3)nc2c1	-8%	13µM*
Cn1cccc1/C=C1\SC(=S)N(NC(=O)c2ccccc2Cl)C1=O	-10%	13%
CC(=O)c1ccc(NC(=O)C2CCN(S(=O)(=O)c3ccc4[nH]c5c(c4c3)CCCCC5)CC2)cc1	-2%	-16%
COc1ccc(-c2csc(NC(=O)c3ccc(S(=O)(=O)N4CCc5ccccc5C4)cc3)n2)c(OC)c1	-2%	4µM*

High-throughput results (PubChem BioAssay)
